# Results from the supplement of paper PMC6555819.
# Assays:
# Test in all cases: PBM binding z-score (relative to random genomic background probes); higher = stronger binding; sequences stand for … in GC…GCGATTGACAGCGTAGAATGAAGG
# [1] = system: FXR:RXRa (NR concentration 270 nM, RXRa partner concentration 90 nM)
# Procedure, shortened: (§1)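 Custom Agilent 4×180K protein-binding microarrays carried double-stranded probes, each with a 34-nt variable region. These regions held direct-repeat seeds, single-nucleotide variants, half-site ablations and random human genomic background sequences. Ligand-free nuclear receptor dimers were incubated on the arrays for 1 h, antibodies against each partner (one per run) detected binding, and scanned fluorescence was regression-normalized. Binding z-scores take the random background probes as reference.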
# [2] = system: LXRa:RXRa (NR concentration 270 nM, RXRa partner concentration 90 nM)
# Procedure, shortened: as §1
# [3] = system: LXRa homodimer (NR concentration 270 nM)
# Procedure, shortened: as §1
# [4] = system: LXRb:RXRa (NR concentration 270 nM, RXRa partner concentration 90 nM)
# Procedure, shortened: as §1
# [5] = system: LXRb homodimer (NR concentration 270 nM)
# Procedure, shortened: as §1
# [6] = system: PPARa:RXRa (NR concentration 270 nM, RXRa partner concentration 90 nM)
# Procedure, shortened: as §1
# [7] = system: PPARg:RXRa (NR concentration 180 nM, RXRa partner concentration 90 nM)
# Procedure, shortened: as §1
# [8] = system: PPARg:RXRa 270nM:90nM, anti-RXR (NR concentration 270 nM, RXRa partner concentration 90 nM)
# Procedure, shortened: as §1
# [9] = system: PPARg:RXRa 30nM:10nM, anti-RXR (NR concentration 30 nM, RXRa partner concentration 10 nM)
# Procedure, shortened: as §1
# [10] = system: PPARg:RXRa 90nM:30nM, anti-RXR (NR concentration 90 nM, RXRa partner concentration 30 nM)
# Procedure, shortened: as §1
# [11] = system: PPARg:RXRa DBDmut IVT, anti-RXR (DBD mutation: RXRa K156A/R161A, NR concentration 270 nM, RXRa partner concentration 90 nM)
# Procedure, shortened: as §1
# [12] = system: PPARg:RXRa IVT, anti-PPARg (NR concentration 270 nM, RXRa partner concentration 90 nM)
# Procedure, shortened: as §1
# [13] = system: PPARg DBDmut:RXRa IVT, anti-PPARg (DBD mutation: PPARg1 K132A/R137A, NR concentration 270 nM, RXRa partner concentration 90 nM)
# Procedure, shortened: as §1
# [14] = system: PPARg DBDmut IVT, anti-PPARg (DBD mutation: PPARg1 K132A/R137A, NR concentration 270 nM)
# Procedure, shortened: as §1
# [15] = system: PPARg homodimer (NR concentration 180 nM)
# Procedure, shortened: as §1
# [16] = system: PXR:RXRa (NR concentration 270 nM, RXRa partner concentration 90 nM)
# Procedure, shortened: as §1
# [17] = system: PXR homodimer (NR concentration 270 nM)
# Procedure, shortened: as §1
# [18] = system: RARa:RXR (NR concentration 270 nM, RXRa partner concentration 90 nM)
# Procedure, shortened: as §1
# [19] = system: RARa homodimer (NR concentration 270 nM)
# Procedure, shortened: as §1
# [20] = system: RARb:RXRa (NR concentration 270 nM, RXRa partner concentration 90 nM)
# Procedure, shortened: as §1
Sequence,PBM binding z-score [1],PBM binding z-score [2],PBM binding z-score [3],PBM binding z-score [4],PBM binding z-score [5],PBM binding z-score [6],PBM binding z-score [7],PBM binding z-score [8],PBM binding z-score [9],PBM binding z-score [10],PBM binding z-score [11],PBM binding z-score [12],PBM binding z-score [13],PBM binding z-score [14],PBM binding z-score [15],PBM binding z-score [16],PBM binding z-score [17],PBM binding z-score [18],PBM binding z-score [19],PBM binding z-score [20]
CTACCACGGTGAACAAGGTCGTTGATTACTATTC,0.517,0.708,0.301,1.4,-0.058,1.28,0.357,0.508,-0.252,0.141,0.771,0.788,-0.025,-0.267,0.744,1.44,1.01,1.15,0.251,0.76
ATCGAAAGGTCGTAGGTGAGTATACCCACCCGAA,5.3,4.31,0.335,3.11,0.812,5.14,4.11,4.56,1.68,3.46,-0.212,2.34,1.08,0.645,1.97,3.12,0.577,4.04,0.489,3.76
CGTCCAAGGTCAGCAGGTCAGCGAAAGCGACGTG,6.11,4.35,0.407,3.19,-0.541,4.9,4.79,4.99,1.45,3.69,3.38,3.9,-0.473,-0.272,3.39,4.07,0.421,5.3,1.49,5.43
GCAGACGGGTGAAACGCAGGTAACTCAGGGTGGC,-0.349,-0.337,-0.751,-0.502,-1.12,0.266,0.241,-0.502,-0.732,-0.536,-0.241,-0.0586,-1.33,-0.958,-0.685,-0.244,-0.933,0.253,-0.996,0.14
GGATATAGGTAATACAAGGTGAAAGTCCGATTGT,1.08,2.72,0.722,1.12,0.202,2.58,2.63,2.51,0.801,1.87,5.48,5.34,1.29,1.44,1.17,1.02,0.527,2.01,1.8,0.806
GCTATTATTTGAAAGGGCAACCGAATGATTCTCG,0.306,0.97,1.37,0.925,0.441,1.08,0.626,1.41,0.637,0.844,0.681,0.479,0.791,0.619,1.8,0.697,1.02,1.07,2.43,2.09
CTCGAAAGGTCGCTTGAGGTGAGTATACGGATAA,4.18,3.88,-0.291,2.68,-0.203,4.15,2.15,2.92,0.841,1.64,0.887,1.84,-0.0758,0.0176,1.47,4.26,0.207,3.93,0.149,3.61
CTGGAAAGGTCGGTTGAGGTGAGTATACGGATAA,2.81,1.32,0.136,1.12,-0.219,2.57,0.576,0.975,-0.182,0.424,-0.117,0.957,-0.556,0.0614,0.799,3.21,-0.0647,2.05,0.351,2.89
CCTTCTAGGTCAATGGTCAGCTAAAGCAGCTCGC,3.17,2.37,0.146,1.58,0.698,4.34,7.25,6.5,5.76,7.12,7.32,6.6,0.00752,0.699,2.03,0.931,-0.321,1.73,0.51,3.85
CGAACCAGGTCAGAACAGGACAGTGAAGGATGAT,2.83,1.68,0.0841,0.939,-0.216,2.43,2.14,1.88,0.485,1.32,3.56,3.58,0.325,-0.243,1.16,1.66,-0.119,1.4,0.21,3.05
CCGACAGGGGCAAGGTTACCATAACGCACAGCCA,0.485,0.975,-0.0477,0.737,-0.848,1.49,1.32,0.765,0.0629,0.378,-0.0279,0.0813,-0.56,-0.66,0.577,0.585,0.0826,1.26,0.048,2.1
AGTCCAAGTTCAGGACGAGGTAACGTAAAGCACG,1.19,0.849,0.0911,0.596,-0.522,1.35,0.826,0.394,0.136,0.0902,-0.641,0.15,-0.559,-0.0596,0.572,1.93,0.749,1.34,-0.0097,2.56
CCAGACAGGTAAGAAGGTAACTCAGCCTCGATTA,0.251,0.138,-0.169,0.0955,-0.296,0.0886,0.35,-0.153,-0.728,-0.359,0.139,-0.122,-0.475,-0.368,0.961,0.129,0.112,0.274,0.51,0.0631
AGAACGAGGGCAATGAGTCGATAGCACGGGTGGC,0.187,-0.15,-0.625,-0.448,-0.595,1.03,1.41,0.849,0.0259,0.789,3.4,2.38,-0.0536,-0.236,-0.174,0.0741,0.415,-0.0854,-0.378,1.9
CCGACTGGGGCAAGGTTACCAGAACGCACAGCCA,0.168,0.506,-0.288,0.501,-1.15,1.97,2.79,3.43,0.792,2.68,2.21,3.49,-0.808,-1.44,0.502,0.259,0.151,0.58,-0.644,1.63
TCTTGTAGATCACCAGGAGGTTAAGAAAGATCGA,0.307,1.28,-0.0899,0.866,-0.174,1.39,-0.000569,1.19,2.45,1.52,1.92,1.27,0.392,0.634,-0.00402,0.915,-0.00438,1.15,-0.698,0.672
GCTAACAGGCCATTTGGGTCACTCAATGACGGGC,0.418,0.268,-0.00824,0.389,-0.169,1.73,0.912,0.349,-0.624,-0.263,1.61,1.82,-0.246,-0.627,0.24,0.795,0.0442,1.03,-0.111,1.81
CCTACTGAGCCACGAAAGGTCATTGATTCAGTGA,3.68,5.05,5.31,4.22,1.09,4.21,1.27,2.77,0.973,1.93,0.983,1.29,-0.156,0.271,3.9,5.33,2.61,5.69,3.37,3.95
GGAACGGGGGCAAAGTTGATAGCATCTGTCGACG,3.75,3.32,0.259,4.64,6.22,5.56,9.31,8.52,9.53,9.94,4.07,6.45,10.3,11.6,2.01,3.21,1.78,3.47,0.888,3.27
CGTCCAAGATCAAGGTCAGTGAAAGAGACTCGAA,1.53,1.53,0.459,1.7,-0.296,2.7,0.906,1.19,0.0233,0.76,1.25,1.67,-0.223,-0.447,1.25,1.82,0.628,2.07,0.651,3.28
TTACCCAGGTGAAGGTCGTTGATCCCTCTGTAGA,1.67,1.53,-0.000155,1.21,-0.632,1.77,0.932,1.73,0.687,1.04,1.24,2.58,-0.304,-0.0545,0.499,1.12,0.0205,1.6,-1.08,1.23
ATATGTAGGTTAGCTGGGGTTATTCAGACTAGGC,1.74,3.29,0.848,2.56,1.44,3.94,4.22,3.82,1.45,2.9,6.78,6.18,3.12,2.79,1.88,4.02,0.969,3.11,1.26,1.38
ACTAGCAGGGCAAGTTTGGGTCACTCAAACAAAG,1.11,0.854,-0.346,1.07,-0.746,1.85,0.29,0.531,-0.392,0.0112,2.04,1.96,-0.127,-0.121,0.449,1.13,-0.488,2.07,-0.817,2.43
CCTAATGGGCCATCAGGTCATTGATATCAACGTT,1.58,1.34,1.1,1.48,0.197,2.33,1.5,2.54,0.609,1.98,3.13,3.41,-0.226,0.112,1.81,1.84,0.78,2.18,0.44,2.15
TCTTGTAGATCAATACAGGTTAAGAAAGTGCGCT,0.747,2.01,0.393,1.23,0.0132,1.29,0.19,1.49,2.99,2.11,2.28,1.23,0.912,1.31,1.18,1.76,0.308,1.1,0.461,0.5
CCTCGGAGAACAGAAGGTCAGAGCTGTCCGCTTT,1.13,1.7,0.757,1.3,-0.0418,1.85,-0.162,0.587,-0.776,0.369,0.0999,-0.304,-1.44,-1.47,1.67,1.44,0.0963,1.92,0.634,2.42
TCTTGTAAATCAAGCAGGTTAAGAAAGCCTGAGT,0.618,0.47,-0.237,0.526,-0.289,0.845,-0.51,1.34,2.8,2.01,1.54,-0.000502,-0.116,0.31,-0.337,0.678,0.119,0.64,0.0275,0.495
CTTGCTAGGTCAATGGTCAGCTAAAGCAGCTCGC,2.93,2.77,0.107,1.33,-0.0348,3.41,5.43,5.94,4.16,5.69,5.14,4.93,-0.161,0.902,0.936,0.794,-0.623,1.83,-0.394,3.79
